Reference: PubChem BioAssay AID686935 (National Center for Advancing Translational Sciences (NCATS), 2013)
Results filed as inconclusive are left out. A number with no mark means an inactive call. Calls come from the whole dose curve; as a rule, active = well fitted curve in the direction sought with a large enough effect; inconclusive = small, poorly fitted or top-dose-only effect, or another doubt; inactive = no such curve, though single readings can be large or run the other way.

Assay: qHTS Assay for Lipid Storage Modulators: CytotoxicityAssay against Probe and Analogs
Conditions: 3T3-L1 adipocytes cytotoxicity, imaging cell count; series mostly up to 20 µM; activity change, negative = cytotoxicity: at the top concentration
Source text: Storing lipids as a reservoir for energy or the anabolism of elementary metabolites is a common feature of probably all cells and is conserved from bacteria to humans. The universal cellular lipid storage organelle is the so-called lipid storage droplet (LD). Although ubiquitous, LDs share a simple structure composed of a hydrophobic core that harbors the storage lipids, which is shielded by a droplet-specific phospholipid monolayer to which proteins are attached. The current model of LD biogenesis involves an incorporation of the lipid core into the membrane leaflets of the endoplasmic reticulum (ER) followed by a subsequent budding-like maturation of a LD, which ultimately pinches off. Once released, LD volume can increase by localized lipogenesis or fusion of existing droplets. Storage lipids are re-mobilized enzymatically by lipase activity. Lipase regulation in the adipocyte is heavily studied and involves multiple components including catecholamine signaling, the LD-associated proteins Perilipin and comparative gene identification-58 (CGI-58) and at least two lipases named hormone sensitive lipase (HSL) and adipocyte triglyceride lipase (ATGL). LD regulation outside of the adipocyte is poorly understood and only few components are known. However, there is an urgent need to learn more about ectopic fat depots as mislocalized storage of lipids, for example in the liver or muscle, is an eminent health problem associated with insulin resistance or the metabolic syndrome. We developed a laser-scanning cytometer assay to enable 1,536-well screening and combined the results of the small molecules screen with an RNAi database based on lipid storage. In this assay we tested analogs of the probe in a cytotoxicity assay. NIH Molecular Libraries Probe Production Centers Network [MLPCN] NIH Chemical Genomics Center [NCGC] MLPCN Grant: MH085686 Assay Submitter (PI): Mathias Beller, Max-Planck-Institut fur Biophysikalische Chemie
3T3-L1 cells were obtained from ATCC (CL-173). Pre-adipocyte medium (PM-1),differentiation medium (DM-2) and after adipocyte medium (AM-1) were purchased from Zen-Bio (# PM-1-L1, DM-2-L1, AM-1-L1). […] of PM-1containing 3,000 cells was dispensed into each well of a 96-well plate (Corning, #3340), and the assay plates were incubated at 37 °C, 95% humidity and 5% CO2 for 3-5 days. The differentiation of pre-adipocyte to adipocyte was induced by removing the pre-adipocyte medium and replacing with […] of differentiation medium. […] of compounds at different concentrations dissolved in differentiation medium were added to the assay plates, along with medium exchange for differentiation to test their effects on adipocyte differentiation. The final DMSO concentration was 0.5%. Triacsin C (Sigma-Aldrich T-4540), an inhibitor of long-chain fatty acyl CoA synthetase that blocks synthesis of triglycerides, was used as a positive control for lipid under-storage. After 3 days, differentiation medium was replaced with 200ul of adipocyte maintenance medium and assay plates were incubated for 4 days. Cells were then fixed using4% of paraformaldehyde in PBS for 30 minutes at room temperature, washed 3 times with PBS buffer. Finally, the cells were stained using […] of PBS containing BODIPY lipid dye 493/530 (1:2000 -, Life Technologies, # D-3922), Hoechst 33342 (1:1000, Life Technologies, #H3570) and CellMask deep red dye (1:10,000 , Life Technologies, #H32721). Images were acquired using InCell 2000 (GE), number of cells, number of lipids, size of lipids and cells were analysis using GE Investigator software.

SMILES | activity change, negative = cytotoxicity [%]
CCOc1ccc(CCNC(=O)c2cc3ccccc3n2Cc2ccccn2)cc1OCC | 0.909
CCOc1ccc(CCNC(=O)c2cc3ccccc3n2Cc2cccc(C)n2)cc1OCC | -10.5
CCOc1ccc(CCNC(=O)c2cc3ncccc3n2Cc2cccc(C)n2)cc1OCC | -10.5
CCOc1ccc(CCNC(=O)c2cc3sccc3n2CCN(C)C)cc1OCC | -2.7
CCOc1ccc(CCNC(=O)c2cc3ccccc3n2CCN2CCOCC2)cc1OCC | 6.45
CCOC(=O)C1CCN(C(=O)C2(NC(=O)Nc3ccccc3Cl)CCCC2)CC1 | -14.5
CCOc1ccc(CCNC(=O)c2cc3sccc3n2Cc2ccc(F)cc2F)cc1OCC | 10
CCOc1ccc(CCNC(=O)c2cc3cccnc3n2Cc2cccc(C)n2)cc1OCC | -0.901
